Reference: PubChem BioAssay (NCI)
This is part of a sample that, as a whole, favours compounds with a hit. Of some 83,000 tested, about 20% had one in any assay.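 Results are percent growth after 48 hours of single-concentration exposure. 100 means growth as in untreated cells, lower positive values show inhibition; negative values down to -100 show cell death.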 Values without a mark were called inactive. Active and inactive are the calls of the source. How the source made its calls: active means growth percent below 10; inactive means the rest.

Tests used:
Assay in all cases: NCI-60 one-dose screen, 48 h (100 = growth as untreated, 0 = no growth, -100 = all killed)
[1] = tested on: NCI-H23 lung; conditions: 10 µM unless noted
[2] = tested on: NCI-H226 lung; conditions: 10 µM unless noted
[3] = tested on: NCI-H322M lung; conditions: 10 µM unless noted
[4] = tested on: HOP-62 NSCLC; conditions: 10 µM unless noted
[5] = tested on: NCI-H460 lung; conditions: 10 µM unless noted
[6] = tested on: HOP-92 NSCLC; conditions: 10 µM
[7] = tested on: NCI-H522 lung; conditions: 10 µM unless noted
[8] = tested on: A549/ATCC NSCLC; conditions: 10 µM unless noted
[9] = tested on: 786-0 renal; conditions: 10 µM unless noted
[10] = tested on: COLO 205 colon; conditions: 10 µM unless noted
[11] = tested on: DU-145 prostate; conditions: 10 µM unless noted
[12] = tested on: K-562 leukemia; conditions: 10 µM unless noted
[13] = tested on: MALME-3M melanoma; conditions: 10 µM unless noted
[14] = tested on: MDA-MB-231 breast; conditions: 10 µM unless noted
[15] = tested on: RXF 393 renal; conditions: 10 µM unless noted
[16] = tested on: SF-268 CNS; conditions: 10 µM unless noted
[17] = tested on: SF-295 CNS; conditions: 10 µM unless noted
[18] = tested on: SF-539 CNS; conditions: 10 µM unless noted
[19] = tested on: UACC-257 melanoma; conditions: 10 µM unless noted

| SMILES | growth [1] | growth [2] | growth [3] | growth [4] | growth [5] | growth [6] | growth [7] | growth [8] | growth [9] | growth [10] | growth [11] | growth [12] | growth [13] | growth [14] | growth [15] | growth [16] | growth [17] | growth [18] | growth [19] |
| --- | --- | --- | --- | --- | --- | --- | --- | --- | --- | --- | --- | --- | --- | --- | --- | --- | --- | --- | --- |
| C=C1CC[C@@H]2[C@](C)(CO)[C@H](O)CC[C@@]2(C)[C@@H]1C/C(O)=C1\CCOC1=O | 104% | 108% | 103% | 102% | 103% | 101% | 82.5% | 96% | 111% | 130% | 102% | 73.1% | 105% | 110% | 123% | 98.8% | 103% | 108% | 93.1% |
| COc1cc2c(cc1OC)C(Sc1ccc(F)cc1)c1c(nc(N)c(C#N)c1N)O2 (stereo not given) | -83.1% (active) | -29.4% (active) | -74.8% (active) | 10.5% | -60.7% (active) | -29.4% (active) | -37.7% (active) | -30% (active) | -72.3% (active) | -45.3% (active) | -93.3% (active) | 8.27% (active) | -75.1% (active) | -79% (active) | – | -38.3% (active) | -74.8% (active) | -90.6% (active) | -25% (active) |
| CCn1c(SCC(=O)Nc2cccc(C(=O)/C=C/c3ccc(C)cc3)c2)nc2ccccc2c1=O | 76.9% | 73.4% | 86.7% | 108% | 98.2% | 77.7% | 81.1% | 68% | 93.6% | 122% | 77.2% | 55.4% | 103% | 92.1% | – | 87.2% | 104% | 86.5% | 105% |
| COc1ccc(-n2c(/C=C3\C(=O)Nc4ccccc43)ccc2CO)cc1 | 104% | 95.3% | 104% | 95.1% | 113% | 91.5% | 89.6% | 97% | 99.1% | 114% | 106% | 90.9% | 72.2% | 95% | 99.7% | 99.2% | 105% | 97.5% | 105% |
| O=S(=O)(NCCNc1nccc(-n2cnc3ccccc32)n1)c1ccc(Cl)cc1 | 101% | 91.1% | 95.3% | 95.4% | 103% | 90.2% | 92.1% | 103% | 99% | 104% | 104% | 97.6% | 99.5% | 90.6% | 117% | 92.3% | 96.7% | 91.2% | 103% |
| O=C(Nc1cccc(C(F)(F)F)c1)c1cc(-c2ccc(F)cc2F)ccc1O | -4.34% (active) | 9.06% (active) | 4.46% (active) | 12.8% | 2.67% (active) | -26.2% (active) | -4.56% (active) | 7.54% (active) | 14.9% | 75.5% | 18.9% | 11.1% | -10.2% (active) | 3.11% (active) | -25.9% (active) | 16.5% | -23.1% (active) | 10.4% | -8.74% (active) |
| Cc1ccc(-c2nnc(SCc3ccc(O)c4ncccc34)n2-c2ccccc2)cc1 | 15.6% | 24.4% | 19.6% | 10.6% | -15.8% (active) | -12.5% (active) | -5.09% (active) | 11.3% | 25% | 25.6% | 30.2% | 6.04% (active) | 3.77% (active) | 23.6% | -0.61% (active) | 14.8% | -10.3% (active) | 5.11% (active) | -7.27% (active) |
| CN1CCN(Cc2ccc(NC(=O)c3cncc(C#Cc4cnc5ccc(OCC6(C)COC6)nn45)c3)cc2C(F)(F)F)CC1 | -76.2% (active) | -62.4% (active) | -81.2% (active) | -69.4% (active) | -77.5% (active) | -70.6% (active) | -28.3% (active) | -43.8% (active) | -55.4% (active) | -58.5% (active) | -85.3% (active) | 4.99% (active) | -79.8% (active) | -74.1% (active) | – | -62.2% (active) | -97.1% (active) | -88.6% (active) | -70.6% (active) |
| COc1ccc(N2CCN(C3=C(Cl)C(=O)C(C)=C(C)C3=O)CC2)cc1 | 106% | 99.2% | 106% | 91.5% | 104% | 102% | 92.3% | 108% | 118% | 125% | 108% | 83.1% | 110% | 88.2% | 153% | 105% | 108% | 105% | 102% |
| Nc1cc(F)ccc1NC(=O)c1ccc(NC(=O)C/C=C/c2cccnc2)cc1 | 62.5% | 70.8% | 67% | 48.7% | 56.8% | 25.2% | 15.2% | 55.9% | 72.6% | 21.2% | 23.7% | 26% | 47.6% | 57.2% | 87.1% | 53.7% | 41.6% | 11.9% | 55.8% |
| O=S(=O)(NCCCNc1nccc(-c2[nH]c(-c3ccccc3)nc2-c2ccc(Cl)c(O)c2)n1)c1cccc2ccccc12 | 30.6% | 32.9% | 50.9% | 30.9% | 15.5% | 51.4% | 25.2% | 26.5% | 47.9% | 93.8% | 27.6% | 17% | 6.39% (active) | 45.9% | -9.57% (active) | 46.8% | 12.9% | 44.8% | 27% |
| CCN1CCN(Cc2cn(-c3ccc(S(N)(=O)=O)cc3)nn2)CC1 | 108% | 96.5% | 106% | 107% | 108% | 104% | 97.8% | 109% | 102% | 109% | 108% | 104% | 111% | 104% | 116% | 103% | 105% | 99.3% | 107% |
| COc1ccc2c(c1)c(CC(=O)[Se]CCC#N)c(C)n2C(=O)c1ccc(Cl)cc1 | 3.36% (active) | -53.6% (active) | -3.57% (active) | -48.1% (active) | 1.16% (active) | -67.8% (active) | -8.61% (active) | 2.64% (active) | -45.3% (active) | 88.4% | 6.8% (active) | 21.2% | -68.3% (active) | -13.8% (active) | – | -30.7% (active) | -82.9% (active) | -63.9% (active) | 6.66% (active) |
| COc1cc(/C=C/C(=O)c2ccc(NC(=O)CSc3nnc(-c4ccc(-c5nc6ccc(Cl)cc6[nH]5)cc4)o3)cc2)cc(OC)c1OC | 101% | 104% | 99.6% | 89.8% | 98.7% | 115% | 76.1% | 99.5% | 109% | 106% | 94% | 60.1% | 95.5% | 79.1% | 84.1% | 91.8% | 95.6% | 94.2% | 88.1% |
| COc1ccc(N2C(=O)c3cc(Cl)ccc3NC2SCc2ccccc2)cc1 (stereo not given) | 97% | 96.2% | 97.1% | 102% | 109% | 92.1% | 87.4% | 91.5% | 92% | 114% | 106% | 88.9% | 99.2% | 85.1% | 101% | 98.3% | 102% | 98.7% | 97.7% |
| COc1ccc([C@@H]2c3[nH]c4ccccc4c3C[C@H]3C(=O)N(C4CCN(CC5CCCCC5)CC4)CC(=O)N23)c(OC)c1 | 93.3% | 74.1% | 90.3% | 72.9% | 82.5% | 51.3% | 85.2% | 72.2% | 70.5% | 51.2% | 80.8% | 22% | 95.7% | 75.5% | 28.7% | 67.2% | 98.6% | 78.6% | 84.8% |
